Test results from PubChem BioAssay (NCATS).
Inconclusive results are not listed. A call without a number means that no potency is given here. The source made the active and inactive calls. Calls come from the whole dose curve; as a rule, active = well fitted inhibition curve with a large enough effect; inconclusive = small, poorly fitted or top-dose-only effect; inactive = flat fitted curve, though single readings scatter.

What was measured:
Assay in all cases: qHTS profiling for inhibitors of Plasmodium falciparum proliferation (AID 504749); note: nearly all actives have a fitted effect of over 60% in size
Conditions in all cases: P. falciparum in erythrocytes, SYBR Green DNA, 72 h; series mostly up to 28.7 µM
[1] = system: ATS95
Method in brief: (§1)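 Three-day growth assay of blood-stage parasites in erythrocytes (0.3% parasitemia, 2.5% hematocrit) at 37 C, 5% CO2, quantified by SYBR Green DNA staining after overnight detergent lysis.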

[2] = system: C2A
Method in brief: as §1

[3] = system: CP185
Method in brief: as §1

[4] = system: CP237
Method in brief: as §1

[5] = system: CP238
Method in brief: as §1

[6] = system: CP262
Method in brief: as §1

[7] = system: CP265
Method in brief: as §1

[8] = system: CP268
Method in brief: as §1

[9] = system: CP269
Method in brief: as §1

[10] = system: CP286
Method in brief: as §1

[11] = system: CP305
Method in brief: as §1

[12] = system: CP325
Method in brief: as §1

[13] = system: CP329
Method in brief: as §1

[14] = system: CP335
Method in brief: as §1

[15] = system: DIV30
Method in brief: as §1

[16] = system: Dd2
Method in brief: as §1

[17] = system: ECU
Method in brief: as §1

[18] = system: HB3
Method in brief: as §1

[19] = system: P93_24
Method in brief: as §1

[20] = system: PAD
Method in brief: as §1
Potency is the fitted concentration of half-maximal effect.

Structure (SMILES) | Potency [1] | Potency [2] | Potency [3] | Potency [4] | Potency [5] | Potency [6] | Potency [7] | Potency [8] | Potency [9] | Potency [10] | Potency [11] | Potency [12] | Potency [13] | Potency [14] | Potency [15] | Potency [16] | Potency [17] | Potency [18] | Potency [19] | Potency [20]
CCN1C[C@]2(COC)[C@H](O)C[C@H](OC)[C@]34C1C([C@H](OC)[C@H]23)[C@]1(OC(C)=O)C2[C@@H](OC(=O)c3ccccc3)C(O)(C[C@H]24)[C@@H](OC)[C@@H]1O | inactive | inactive | inactive | inactive | inactive | inactive | inactive | inactive | inactive | inactive | inactive | inactive | inactive | inactive | inactive | inactive | inactive | inactive | inactive | inactive
CC(C)[C@@]1(NC(=O)[C@H]2CC3c4cccc5[nH]cc(c45)C[C@H]3N(C)C2)O[C@@]2(O)C3CCCN3C(=O)[C@@H](Cc3ccccc3)N2C1=O (stereo not given in full) | 3.16 µM (active) | 6.31 µM (active) | 10 µM (active) | 1.26 µM (active) | 3.98 µM (active) | 12 µM (active) | 4.47 µM (active) | 10.7 µM (active) | 4.26 µM (active) | 3.98 µM (active) | 6.75 µM (active) | 9.53 µM (active) | 13.5 µM (active) | 3.79 µM (active) | 1.51 µM (active) | 2.82 µM (active) | 1.41 µM (active) | 2 µM (active) | 0.891 µM (active) | 1.12 µM (active)
O=C(O)c1ccccc1-c1c2cc(Br)c(=O)cc-2oc2[c]([Hg])c(O)c(Br)cc12 | inactive | inactive | inactive | inactive | inactive | inactive | inactive | inactive | inactive | inactive | inactive | inactive | inactive | inactive | inactive | inactive | inactive | inactive | inactive | inactive
CCN(CC)CCO[C@H]1CC[C@@]2(C)C(=CC[C@@H]3[C@H]2CC[C@]2(C)C(=O)CC[C@H]32)C1 | inactive | inactive | inactive | inactive | inactive | inactive | inactive | inactive | inactive | inactive | inactive | inactive | inactive | inactive | inactive | inactive | inactive | inactive | inactive | inactive
